The values below come from PubChem BioAssay AID372 (MTDP, 2006).

SMILES strings stand for the structures. Out of some 100,000 compounds screened, about 770 (0.77%) were called active. The sample holds actives, similar compounds and a random draw of the others, so the mix is not that of the screen. A number with no mark means an inactive call. Rule as the data show it: active = inhibition above about 50%; inactive = the rest.

The assay deals with Gag-Pol polyprotein (Human immunodeficiency virus type 1 group M subtype B (isolate HXB2)) (UniProt P04585). The experiment in a line: RNase H inhibition, HIV 1 Gag Pol polyprotein, FRET biochemical assay, screening (AID 372). To be noted: HIV-1 RT RNase H, FRET RNA/DNA substrate fluorescence; at 10 µM; active compounds read high.
Usually inhibition stands for the percentage by which the read-out fell short of the control. For `Cc1ccc(NC(=O)Cc2ccc(Br)cc2)cc1`, the inhibition was 14%.

With `CCOC(=O)C1=C(C)N=c2s/c(=C\c3ccc(-c4ccc(C)c([N+](=O)[O-])c4)o3)c(=O)n2C1c1ccc(OC)c(OC)c1` (centres undefined), the inhibition is 18%.

Regarding `CCOc1ccccc1N=CC1=C(O)CC(c2ccccc2)CC1=O` (centres undefined), the inhibition was 6%.

Consider `Cc1ccc(N=Cc2ccco2)c(C)c1`, for which the inhibition was 29%.

In the case of `Clc1ccc(-c2nnc(-c3ccc4c(c3)OCO4)o2)c(Cl)c1`, the inhibition was 3%.

Consider `COc1ccccc1OCCOC(=O)Nc1ccc(Cl)c(Cl)c1`, for which the inhibition was 10%.

Turning to `S=C(NCc1ccccc1)N/N=C/c1ccco1`, the inhibition is 22%.

For `O=C(Nc1nc(-c2ccc(Br)cc2)cs1)c1ccc([N+](=O)[O-])cc1`, the inhibition was 37%.

Consider `S=C(NCCc1ccccc1)Nc1ccc(Cl)cc1Cl`, for which the inhibition is 46%.

Take `N#C/C(=C\c1ccc(Sc2ccccc2)o1)c1ccccc1`: the inhibition is 52% (active).

In the case of `COC(=O)c1cc(NC(=S)NC(=O)c2ccc(C)cc2)cc(C(=O)OC)c1`, the inhibition was 54% (active).

On to `O=C1NC(=S)N(c2ccc(Cl)cc2)C(=O)/C1=C/c1ccc(N2CCCC2)o1`, for which the inhibition was 10%.

`O=C(Cc1ccccc1Cl)c1ccc(O)cc1O`: the inhibition was 7%.

Regarding `CCc1ccccc1NC(=O)c1nn2c(c1Cl)NC(c1ccc(C)cc1)CC2C(F)(F)F` (centres undefined), the inhibition is 9%.

As to `Cc1cccc(NC(=O)c2ncn[nH]2)c1C`, the inhibition was 0%.

As to `CCOc1ccc(NC(=S)NC(=O)/C=C/c2ccc(C)cc2)c([N+](=O)[O-])c1`, the inhibition is 21%.

For `CC(CCC(=O)Nc1ccc(F)cc1)CC(=O)Nc1ccc(F)cc1` (centres undefined), the inhibition was 6%.

As for `CCOC(=O)CNC(=O)c1cc(C(=O)OC)cc([N+](=O)[O-])c1`, the inhibition was 52% (active).

In the case of `CCOc1c(Br)cc(/C=C2/C(=O)NN(c3ccc(C)c(C)c3)C2=O)cc1OC`, the inhibition is 22%.

In the case of `Cc1ccc(-c2nc3cc(Cl)cc(Cl)c3o2)cc1N`, the inhibition was 0%.

Regarding `O=C(Nc1ccc(NC(=O)c2sc3ccccc3c2Cl)cc1)c1ccccc1`, the inhibition was 53% (active).

As for `CCOc1ccc(/C=C2\C(=O)NC(=O)N(c3cc(C(F)(F)F)ccc3Cl)C2=O)cc1OC`, the inhibition was 11%.

Take `CC1=NN(c2nc(-c3ccc(F)cc3)cs2)C(=O)/C1=C\c1ccc2c(c1)OCO2`: the inhibition is 58% (active).

Take `Cc1ccc(-c2nc3cc(Cl)ccc3o2)cc1NC(=O)c1cccc(Cl)c1`: the inhibition is 15%.

As to `C/C(=N\Nc1cc(-c2ccccc2)nc(-c2ccccc2)n1)c1ccc([N+](=O)[O-])cc1`, the inhibition was 3%.

Take `Cc1ccc(N=C(NO)C(=Nc2ccc(C)c(C)c2)NO)cc1C`: the inhibition is 23%.

`CC1=C(C(=O)Nc2ccc(C)cc2)C(c2ccc(Br)cc2)NC(=S)N1` (centres undefined): the inhibition is 10%.

Consider `Cc1ccc(/C=C2\SC(=S)N(CCC(=O)Nc3cc(Cl)ccc3O)C2=O)cc1`, for which the inhibition is 10%.

Regarding `O=C(CCN1C(=O)c2ccccc2C1=O)N1CCN(C/C=C/c2ccccc2)CC1`, the inhibition was 5%.

On to `CCOC(=O)C(=Cc1ccc(OCc2ccc([N+](=O)[O-])cc2)c(OC)c1)C(=O)OCC`, for which the inhibition is 59% (active).

For the molecule `CCCCOc1ccc(C(=O)Nc2ccc3c(c2)C(=O)c2ccccc2C3=O)cc1`, the inhibition was 40%.

On to `CCOC(=O)c1c2c(n(C)c1C)C=C(Br)C(=O)C2=O`, for which the inhibition is 4%.

For `CC1CCCN(C2=NC(=O)/C(=C\c3cccc(O)c3)S2)C1` (centres undefined), the inhibition was 12%.

Regarding `CN1C[N+]([O-])=C(c2ccccc2)C1(C)C`, the inhibition is 3%.

In the case of `CC1=C(C(=O)OCC(C)C)C(c2cccc(O)c2)C2=C(CC(c3ccc(Cl)cc3)CC2=O)N1` (centres undefined), the inhibition was 21%.

Regarding `COc1ccc(CCNC(=O)c2ccc(C#Cc3ccccc3)cc2)cc1OC`, the inhibition was 8%.

Turning to `c1ccc(-c2onc3ccc(Oc4ccc5noc(-c6ccccc6)c5c4)cc23)cc1`, the inhibition is 19%.

For `CC(=O)C1=C(O)C(=O)N(Cc2ccccc2)C1c1ccc([N+](=O)[O-])cc1` (centres undefined), the inhibition is 12%.

As to `CCOC(=O)C1=C(C)N=c2s/c(=C\c3ccc(-c4ccc(Cl)cc4)o3)c(=O)n2C1c1cc(OC)ccc1OC` (centres undefined), the inhibition is 7%.

For `O=C(Nc1ccc(Cl)c(-c2nc3ccccc3[nH]2)c1)c1cc2ccccc2o1`, the inhibition was 11%.

As to `O=C(Nc1ccc(O)cc1)c1ccc2c(c1)C(=O)N(c1ccccn1)C2=O`, the inhibition was 13%.

As to `CC1=NN(c2ccc(S(N)(=O)=O)cc2)C(=O)/C1=C\c1ccc(-c2ccc([N+](=O)[O-])cc2)o1`, the inhibition is 63% (active).

On to `Nc1nnc(SCC(=O)Nc2ccccc2Oc2ccccc2)s1`, for which the inhibition was 4%.

Take `COc1cc2ccccc2cc1C(=O)Nc1cc([N+](=O)[O-])ccc1F`: the inhibition was 46%.

`O=C(NC(=S)Nc1ccccc1[N+](=O)[O-])c1ccc(-c2ccccc2)cc1`: the inhibition is 13%.

With `CCOC(=O)C1=C(C)N=c2s/c(=C\c3ccc(-c4ccc([N+](=O)[O-])cc4)o3)c(=O)n2C1c1ccc2c(c1)OCO2` (centres undefined), the inhibition is 41%.

Regarding `Cc1cc(C)c2nc3s/c(=C\c4ccc(Cl)cc4Cl)c(=O)n3c2c1`, the inhibition is 0%.

`CCOC(=O)C1=C(C)N=c2s/c(=C\c3ccc(-c4cc(C)c(C)c([N+](=O)[O-])c4)o3)c(=O)n2C1c1ccc(OC)c(OC)c1` (centres undefined): the inhibition is 51% (active).

Take `Cc1ccc2nc(-c3ccc(NC(=O)c4ccc5ccccc5c4)cc3)oc2c1`: the inhibition was 59% (active).

`CN(C)c1ccc(-c2c3cc(O)c(=O)cc-3oc3cc(O)c(O)cc23)cc1`: the inhibition was 63% (active).

On to `Cc1cc(OCC(=O)Nc2ccccn2)cc(C)c1Cl`, for which the inhibition was 2%.

On to `O=C(Nc1ccc2nn(-c3ccc(Cl)cc3)nc2c1)c1ccc([N+](=O)[O-])cc1`, for which the inhibition was 31%.

Take `CCOC(=O)C1=C(c2ccccc2)S/C(=C2/C(=S)C(C)(C)Nc3ccc(C(c4ccccc4)(c4ccccc4)c4ccccc4)cc32)S1`: the inhibition is 27%.

Regarding `CCOc1ccc(/C=N/n2c(-c3ccc(OC)cc3)n[nH]c2=S)cc1OC`, the inhibition was 12%.

With `CCOC(=O)c1ccc(-c2ccc(/C=C3/C(=O)NC(=O)N(Cc4ccco4)C3=O)o2)cc1`, the inhibition was 34%.

As to `Cc1ccc(C2=C/C(=C\c3cc([N+](=O)[O-])ccc3Cl)C(=O)O2)cc1`, the inhibition is 43%.

Consider `S=C(NCCC(c1ccccc1)c1ccccc1)Nc1ccc(Cl)cc1Cl`, for which the inhibition was 12%.

Take `CCOC(=O)N1CCN(CCC(=O)Nc2ccc3c(c2)OCO3)CC1`: the inhibition is 16%.

`COc1ccc(C(=O)NC(=S)Nc2ccc(-c3nc4ccc(C)cc4o3)cc2)cc1`: the inhibition is 12%.

`O=C(Nc1ccc(Cl)cc1)O/N=C\c1ccc(Br)cc1`: the inhibition was 29%.

On to `COc1cccc(/C=C2/SC(NC(C)=O)=NC2=O)c1OC`, for which the inhibition is 8%.

`O=C(NN=C1CCCCC1)C(=O)Nc1ccc(F)cc1`: the inhibition is 8%.

`COc1ccc(OC)c(C=Nc2ccc(I)cc2)c1`: the inhibition is 9%.

With `COc1ccc(/C=N/c2sc(C)c(C)c2C#N)cc1`, the inhibition was 12%.

For `CCc1ccc(-c2nc3cc(NC(=O)c4ccc(C)c([N+](=O)[O-])c4)ccc3o2)cc1`, the inhibition is 35%.

For the molecule `Cc1ccc(N2C(=O)NC(=O)/C(=C/c3ccc(O)c(O)c3)C2=O)cc1`, the inhibition is 33%.

Turning to `O=C1NC(=S)N(c2cccc(Cl)c2Cl)C(=O)/C1=C/c1ccco1`, the inhibition was 58% (active).

Take `CC(C)(C)c1cc(CCC(=O)NCCNC(=O)C(=O)NCCNC(=O)CCc2cc(C(C)(C)C)c(O)c(C(C)(C)C)c2)cc(C(C)(C)C)c1O`: the inhibition was 55% (active).

In the case of `Cc1sc2nc(-c3ccc(Br)cc3)[nH]c(=O)c2c1C`, the inhibition was 8%.

On to `CCN(CC)c1ccc(C=Nc2ccccc2C(=O)Nc2ccccc2)c(O)c1`, for which the inhibition was 5%.

Turning to `O=C(CN1C(=O)/C(=C/c2ccccc2Cl)SC1=S)Nc1nccs1`, the inhibition was 14%.

Turning to `O=C1NN(c2ccc(Cl)c(Cl)c2)C(=O)/C1=C/c1ccc(O)c(O)c1`, the inhibition is 49%.

Turning to `CCN1C(=O)/C(=C2\SC(=S)N(c3ccccc3)C2=O)c2ccccc21`, the inhibition is 4%.

For the molecule `COc1ccc(C(=O)NC(=S)Nc2ccc3oc(-c4ccc(Cl)cc4)nc3c2)cc1[N+](=O)[O-]`, the inhibition is 44%.

Consider `O=C(Nc1ccccc1I)c1ncn[nH]1`, for which the inhibition was 54% (active).

Take `O=C(CN1CCSCC1)N/N=C/c1ccc(-c2ccccc2)cc1`: the inhibition is 7%.

On to `CCc1ccccc1NC(=O)CSCc1ccccc1Cl`, for which the inhibition was 20%.

Consider `COc1ccc(-c2nc3cc(NC(=S)NC(=O)c4ccccc4C)ccc3o2)cc1Cl`, for which the inhibition is 56% (active).

With `Cc1ccc(Oc2ccc3noc4c3c2C(=O)c2ccccc2-4)cc1`, the inhibition is 8%.

Turning to `Cc1cc2nc3s/c(=C/c4ccc(F)cc4)c(=O)n3c2cc1C`, the inhibition is 1%.

On to `Clc1cccc(OCCCN2CCOCC2)c1Cl`, for which the inhibition was 2%.

Take `O=C(Nc1ccc(-c2nc3cc(Cl)cc(Cl)c3o2)cc1)c1ccc2c(c1)OCCO2`: the inhibition was 58% (active).

Regarding `CC1=C(C(=O)Nc2ccccc2)C(c2cccc(Br)c2)NC(=S)N1` (centres undefined), the inhibition is 8%.

As to `Cc1cc(C)cc(-n2c(C)cc(/C=N/NC(=O)c3cccnc3)c2C)c1`, the inhibition is 13%.

As for `CCN(CC)c1nc(-c2ccccc2)c2cc(Cl)ccc2n1`, the inhibition is 12%.

With `O=C1C=CC(=NS(=O)(=O)c2ccc(F)cc2)C=C1`, the inhibition was 43%.

Consider `COc1ccc(C(=O)Nc2ccc(-c3nc4cc(C)c(C)cc4o3)cc2)cc1Cl`, for which the inhibition was 51% (active).

As for `CCc1ccccc1N/C=C(\C#N)c1nc(-c2ccc(Cl)cc2)cs1`, the inhibition was 8%.

On to `O=C(O)c1ccc(-n2c(/C=C\c3ccccc3)nc3ccccc3c2=O)cc1`, for which the inhibition was 7%.

For the molecule `CC12c3ccccc3C(C)(c3ccccc31)C1C(=O)NC(=O)C12` (centres undefined), the inhibition was 3%.

Regarding `CCC(=O)Nc1cc(-c2nc3cc(Cl)ccc3o2)ccc1C`, the inhibition is 0%.

As for `COc1ccc(Cl)cc1C(=O)Nc1ccc(Cl)c(-c2nc3ncccc3o2)c1`, the inhibition was 57% (active).

With `COc1cc(NC(=O)COc2ccc(C)c(C)c2)c(OC)cc1Cl`, the inhibition was 7%.

Turning to `CN1C(=O)C(=Cc2ccco2)C(=O)N(C)C1=S`, the inhibition is 61% (active).

In the case of `Cc1ccc2oc(-c3ccc(C)c(NC(=O)COc4ccccc4C)c3)nc2c1`, the inhibition was 44%.

Regarding `COc1ccc(N2C(=O)/C(=C/c3cn(Cc4ccccc4)c4ccccc34)C(=O)NC2=S)cc1`, the inhibition is 15%.

For `CCN(CC)c1ccc(NS(=O)(=O)c2ccc(Cl)cc2)cc1`, the inhibition was 28%.

Consider `CCOc1cc(C(=O)Nc2ccc(OC)c(Cl)c2)cc(OCC)c1OCC`, for which the inhibition is 8%.

For the molecule `O=[N+]([O-])c1cc([N+](=O)[O-])c(N2CCN(c3ccccc3Cl)CC2)cc1Nc1ccc(Br)cc1`, the inhibition is 5%.
